Values joined by “and” are separate entries in the source; they are usually repeats but may differ in a detail not shown here. Identical values can stand only once. Active and inactive are the calls of the source.
Legend:
[1] = optical density shifts of acrAB sulA E. coli – strain DRC41, OD650, 48 h, E. coli filamentation inducer project, primary screen (AID 1152); conditions: higher = more signal, called active from +8 up or from −8 down;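 also: E. coli MC1000 strain DRC41 lacking acrAB efflux pump and sulA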
[2] = probe aLefty1 binding on compound microarray – biochemical, small-molecule microarray, 635/667 nm fluorescence, primary screen (AID 1153); conditions: higher = more signal;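 also: score merges spot fluorescence with signal-to-noise ratio from the scanned slide images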
[3] = plasmodial surface anion channel blockers, osmotic lysis – cell-based, P. falciparum Indochina, OD700, 1 h, primary screen (AID 1154); conditions: P. falciparum Indochina infected RBC osmotic lysis, higher = more signal, called active from +8 up or from −8 down
[4] = plasmodial surface anion channel blockers, osmotic lysis – cell-based, P. falciparum Indochina, OD700, 2 h, primary screen (AID 1155);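 also: lysis reports solute entry through the parasite surface anion channel PSAC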; conditions: P. falciparum Indochina infected erythrocytes, higher = more signal, called active from +8 up or from −8 down
[5] = changes in parasitized red cell lysis, either direction – P. falciparum Indochina, OD700, 3 h, PSAC antagonist project, primary screen (AID 1156); conditions: P. falciparum-infected erythrocytes, osmotic lysis, higher = more signal, called active from +8 up or from −8 down
[6] = plasmodial surface anion channel blockers, osmotic lysis – cell-based, P. falciparum Indochina, OD700, 18 h, primary screen (AID 1157); conditions: P. falciparum Indochina infected erythrocytes, osmotic lysis OD700, 18 h; higher = more signal, called active from +8 up or from −8 down
[7] = S6 kinase pathway phospho-S6 level changes – cell-based, A549, cytoblot, luminescence, serum-stimulated, primary screen (AID 1158); conditions: 5 h, higher = more signal;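 also: serum-stimulated A549 lung adenocarcinoma cells; signal is phosphorylated S6 detected by cytoblot immunostaining with HRP secondary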
[8] = target: NADPH oxidase 2 (Homo sapiens) (UniProt P04839); test: compounds shifting NOX2 Amplex Red fluorescence – cell-based, HEK293-NOX2, PMA-stimulated, NOX inhibitor project, primary screen (AID 1159); conditions: 45 min, higher = more signal, called active from +8 up or from −8 down; also: test concentration not given here
Chain of NADPH oxidase 2 (Homo sapiens) (P04839 whole entry, looked up): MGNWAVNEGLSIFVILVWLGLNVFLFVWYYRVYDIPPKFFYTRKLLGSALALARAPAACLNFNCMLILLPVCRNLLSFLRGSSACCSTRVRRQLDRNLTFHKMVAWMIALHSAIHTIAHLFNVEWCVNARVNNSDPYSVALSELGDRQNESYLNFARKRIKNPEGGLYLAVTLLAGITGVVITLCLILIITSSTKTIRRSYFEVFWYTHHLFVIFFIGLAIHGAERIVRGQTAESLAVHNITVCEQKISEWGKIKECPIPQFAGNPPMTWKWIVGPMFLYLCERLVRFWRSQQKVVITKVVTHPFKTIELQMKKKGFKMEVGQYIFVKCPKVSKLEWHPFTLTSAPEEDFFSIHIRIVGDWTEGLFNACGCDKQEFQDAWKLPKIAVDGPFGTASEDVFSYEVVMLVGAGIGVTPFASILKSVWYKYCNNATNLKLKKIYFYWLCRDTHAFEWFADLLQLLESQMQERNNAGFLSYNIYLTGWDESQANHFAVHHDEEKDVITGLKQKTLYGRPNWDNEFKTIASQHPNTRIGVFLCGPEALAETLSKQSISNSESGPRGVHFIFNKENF

[9] = target: NADPH oxidase 4 (Homo sapiens) (UniProt Q9NPH5); test: compounds shifting NOX4 Amplex Red fluorescence – cell-based, HEK293-NOX4, tetracycline-induced, NOX inhibitor project, primary screen (AID 1160); conditions: HEK293-NOX4, Amplex Red H2O2 fluorescence, 45 min; higher = more signal, called active from +8 up or from −8 down
Chain of NADPH oxidase 4 (Homo sapiens) (Q9NPH5 whole entry, looked up): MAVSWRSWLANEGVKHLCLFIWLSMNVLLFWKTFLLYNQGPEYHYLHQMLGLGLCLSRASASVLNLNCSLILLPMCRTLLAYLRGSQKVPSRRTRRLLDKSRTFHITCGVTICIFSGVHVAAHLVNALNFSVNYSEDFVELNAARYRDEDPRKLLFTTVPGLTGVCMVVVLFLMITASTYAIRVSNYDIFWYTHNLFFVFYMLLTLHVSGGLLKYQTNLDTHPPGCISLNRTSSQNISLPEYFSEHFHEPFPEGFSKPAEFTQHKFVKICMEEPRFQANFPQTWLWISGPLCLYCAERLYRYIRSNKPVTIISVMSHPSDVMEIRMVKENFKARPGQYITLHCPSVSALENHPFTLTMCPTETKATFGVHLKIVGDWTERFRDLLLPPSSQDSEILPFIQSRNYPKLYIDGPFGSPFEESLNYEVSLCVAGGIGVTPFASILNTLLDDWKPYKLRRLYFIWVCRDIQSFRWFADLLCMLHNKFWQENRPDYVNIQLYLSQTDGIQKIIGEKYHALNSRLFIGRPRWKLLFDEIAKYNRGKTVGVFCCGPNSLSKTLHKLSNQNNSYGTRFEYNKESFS

[10] = target: NADPH oxidase 5 (Homo sapiens) (UniProt Q96PH1); test: compounds shifting NOX5 Amplex Red fluorescence – cell-based, HEK293-NOX5, NOX inhibitor project, primary screen (AID 1161); conditions: HEK293-NOX5, ionomycin, 45 min, higher = more signal
Chain of NADPH oxidase 5 (Homo sapiens) (Q96PH1 whole entry, looked up): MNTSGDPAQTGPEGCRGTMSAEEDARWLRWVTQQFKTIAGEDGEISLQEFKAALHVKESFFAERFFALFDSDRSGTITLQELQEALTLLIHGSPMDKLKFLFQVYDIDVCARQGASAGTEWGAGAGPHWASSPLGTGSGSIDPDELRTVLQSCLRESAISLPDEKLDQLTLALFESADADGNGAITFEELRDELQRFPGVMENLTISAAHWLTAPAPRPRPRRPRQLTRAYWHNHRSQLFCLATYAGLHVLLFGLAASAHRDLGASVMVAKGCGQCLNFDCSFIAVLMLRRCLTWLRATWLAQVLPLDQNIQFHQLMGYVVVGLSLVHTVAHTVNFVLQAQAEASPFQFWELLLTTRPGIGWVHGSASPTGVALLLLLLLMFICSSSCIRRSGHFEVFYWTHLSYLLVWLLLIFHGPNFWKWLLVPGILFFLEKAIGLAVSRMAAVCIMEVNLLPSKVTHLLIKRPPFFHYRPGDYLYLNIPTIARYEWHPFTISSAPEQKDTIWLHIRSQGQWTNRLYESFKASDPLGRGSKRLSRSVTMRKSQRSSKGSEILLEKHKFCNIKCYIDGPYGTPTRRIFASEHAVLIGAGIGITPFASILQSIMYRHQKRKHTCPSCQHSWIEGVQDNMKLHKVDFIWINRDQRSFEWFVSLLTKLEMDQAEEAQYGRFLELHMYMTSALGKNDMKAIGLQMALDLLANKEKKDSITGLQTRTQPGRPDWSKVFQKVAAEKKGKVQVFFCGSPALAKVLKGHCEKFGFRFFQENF

[11] = compound effects on lung adenocarcinoma cell viability – A549, calcein-AM fluorescence, 48 h, basal, profiling panel (AID 1162); conditions: higher = more signal; also: test concentration not given here
[12] = compound effects on differentiated 3T3-L1 adipocyte viability – cell-based, 3T3-L1 adipocytes, calcein-AM fluorescence, 48 h, basal, profiling panel (AID 1163); conditions: 3T3-L1 adipocytes viability, higher = more signal; also: test concentration not given here
[13] = compound effects on hepatocellular carcinoma cell viability – HepG2, calcein-AM fluorescence, 48 h, basal, profiling panel (AID 1164); conditions: higher = more signal; also: test concentration not given here
[14] = compound effects on multiple myeloma cell viability – MM1S, calcein-AM fluorescence, 48 h, basal, profiling panel (AID 1165); conditions: higher = more signal; also: test concentration not given here
[15] = calcein-AM signal in unstimulated myeloma cells – cell-based, calcein-AM fluorescence, 48 h, PK04 Diversity Set, profiling panel (AID 1166); conditions: RPMI8226 myeloma viability, higher = more signal;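 also: cells grown under basal conditions without added stimulus; test concentration not given here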
[16] = JC-1 mitochondrial signal, unstimulated HepG2 cells – cell-based, JC-1 fluorescence, 24 h, 100 nL compound, profiling panel (AID 1167); conditions: HepG2 mitochondrial potential, higher = more signal; also: test concentration not given here
[17] = JC-1 mitochondrial signal, unstimulated adipocytes – cell-based, JC-1 fluorescence, 3T3-L1 adipocytes, 24 h, 100 nL compound, profiling panel (AID 1168); conditions: JC-1 mitochondrial fluorescence, higher = more signal, called active from +8 up or from −8 down; also: test concentration not given here
[18] = JC-1 mitochondrial signal, unstimulated myeloma cells – cell-based, JC-1 fluorescence, RPMI8226, 24 h, 100 nL compound, profiling panel (AID 1169); conditions: JC-1 mitochondrial potential fluorescence, higher = more signal; also: test concentration not given here
[19] = JC-1 mitochondrial signal, unstimulated MM1S myeloma – cell-based, JC-1 fluorescence, 24 h, 100 nL compound, profiling panel (AID 1170); conditions: MM1S mitochondrial potential, higher = more signal; also: test concentration not given here
[20] = resazurin metabolic signal in A549 cells – cell-based, resazurin fluorescence, 24 h, PK04 Diversity Set, profiling panel (AID 1171); conditions: A549 viability, higher = more signal, called active from +8 up or from −8 down; also: test concentration not given here

Row | SMILES | z-score [1] | composite z-score [2] | z-score [3] | z-score [4] | z-score [5] | z-score [6] | z-score [7] | z-score [8] | z-score [9] | z-score [10] | z-score [11] | z-score [12] | z-score [13] | z-score [14] | z-score [15] | z-score [16] | z-score [17] | z-score [18] | z-score [19] | z-score [20]
1 | C=CCN(Cc1ccccc1)C(=O)C1N(C(C)(C)CO)C(=O)C2C(C(=O)O)C3C=CC21O3 (stereo not given) | -0.511 (inactive) and 1.45 (inactive) | -0.144 and -0.779 | 0.0247 (inactive) and -0.244 (inactive) | 0.0843 (inactive) and -0.355 (inactive) | -1.15 (inactive) and -0.742 (inactive) | -0.255 (inactive) and -0.354 (inactive) | 0.0613 and -0.122 | 0.515 (inactive) and 0.043 (inactive) | 0.0722 (inactive) and 0.185 (inactive) | 0.793 and -0.0303 | -0.535 and -0.297 | -0.355 and 0.134 | -1.11 and 0.0167 | 0.0296 and 1.03 | 0.0867 and -0.103 | -0.955 and -0.123 | 0.0762 (inactive) and -0.264 (inactive) | 0.248 and 0.652 | -0.16 and -0.15 | -0.363 (inactive) and 0.344 (inactive)
2 | COC(=O)C1=C(C)N(Cc2ccccc2)[C@]23O[C@](C(=O)OC)(C(=O)N2[C@@H]1c1ccccc1)[C@H]1C(=O)N(c2ccccc2)C(=O)[C@H]13 | -0.371 (inactive) and 0.644 (inactive) | -0.139 and -0.0046 | 0.729 (inactive) and 0.997 (inactive) | 0.626 (inactive) and -1.04 (inactive) | 1.17 (inactive) and 2.21 (inactive) | -0.0207 (inactive) and -1.23 (inactive) | -0.103 and 0.506 | 0.983 (inactive) and 0.108 (inactive) | 0.632 (inactive) and 1.27 (inactive) | 1.07 and 0.999 | 0.0342 and 1.13 | 0.513 and 1.12 | -0.254 and -0.339 | 0.149 and 0.0697 | -0.483 and 0.292 | 0.369 and 0.573 | 0.658 (inactive) and 0.885 (inactive) | -0.749 and -0.197 | 0.702 and 0.235 | 0.376 (inactive) and -0.0028 (inactive)
3 | CCCCCN1CC=CC23O[C@@H]4C=CCCOC(=O)C4[C@H]2C(=O)N(C(C)CO)[C@@H]3C1=O (stereo not given in full) | 1.5 (inactive) and 0.971 (inactive) | -0.962 and 1.57 | 2.38 (inactive) and 0.551 (inactive) | 0.174 (inactive) and 0.44 (inactive) | 0.833 (inactive) and 0.233 (inactive) | 0.0882 (inactive) and 0.454 (inactive) | 0.154 and 0.166 | 1.27 (inactive) and 1.08 (inactive) | 0.164 (inactive) and 0.696 (inactive) | 2.09 and 2.43 | -0.345 and -0.691 | 0.94 and -0.707 | -1.46 and -0.31 | 0.737 and 0.402 | 0.254 and -0.282 | -0.473 and -1.11 | -0.354 (inactive) and -0.522 (inactive) | 0.861 and -0.0156 | -0.141 and 0.641 | 1.08 (inactive) and 0.713 (inactive)
4 | O=C(NN=C1C[C@@H](O)[C@@H](O)[C@@H]2[C@@H]3C(=O)N(Cc4ccc5c(c4)OCO5)C(=O)[C@@H]3CC[C@H]12)OCc1ccccc1 | 1.2 (inactive) | 0.126 | 37 (active) | 14.8 (active) | 0.833 (inactive) | 1.24 (inactive) | -0.241 | -1.32 (inactive) | 0.0354 (inactive) | 0.664 | 0.356 | -0.263 | 0.339 | 0.172 | 0.102 | 1.3 | 0.415 (inactive) | 0.559 | -1.79 | -0.31 (inactive)
5 | CC(C)=NOCc1ccc(-c2cn([C@@H]3COC[C@H]3O)nn2)cc1 | 0.164 (inactive) | -0.245 | 11.2 (active) | 0.536 (inactive) | -0.725 (inactive) | 0.296 (inactive) | -0.119 | 0.606 (inactive) | 0.0519 (inactive) | -0.388 | 0.0524 | 0.371 | 0.239 | -0.812 | 0.176 | -0.32 | -0.0926 (inactive) | 0.169 | 1.43 | -0.207 (inactive)
6 | CC(CO)N1C(=O)[C@@H]2C3C(=O)OCCC=C[C@H]3OC23C=CCN(C(C)(C)C)C(=O)[C@@H]13 (stereo not given in full) | -0.745 (inactive) and -0.506 (inactive) | -0.224 and 0.227 | 0.901 (inactive) and 1.86 (inactive) | -0.27 (inactive) and 0.449 (inactive) | 1.02 (inactive) and 0.409 (inactive) | 0.406 (inactive) and 0.112 (inactive) | 1.11 and -0.113 | 0.793 (inactive) and 1.49 (inactive) | 0.0644 (inactive) and 0.425 (inactive) | 1.96 and 2.84 | -0.418 and -0.461 | -0.142 and -0.791 | -1.27 and -0.487 | -0.388 and 0.885 | -0.0799 and 0.143 | -0.985 and -1.27 | -0.105 (inactive) and -0.534 (inactive) | 0.914 and -0.0183 | 0.157 and -0.365 | -0.731 (inactive) and -0.299 (inactive)
